Inconclusive results are not listed. Some compounds were tested as several samples or in several runs, with calls that do not always agree. Calls of active or inactive are those of the source. Rule for the calls: active = hit-call score of the fitted dose curve at least 0.9, where 1 is the maximum; inconclusive = response in the unintended direction; inactive = score below 0.9.
molecular target: Nuclear receptor subfamily 1 group I member 2 (Homo sapiens) (UniProt O75469); experiment: NVS_NR_hPXR: NovaScreen (NVS) Nuclear Receptor Binding Assay for human Pregnane X Receptor (PXR) (AID 2283365);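 note: a drop in FRET signal versus DMSO baseline means the compound binds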
Sequence (O75469 whole entry, looked up): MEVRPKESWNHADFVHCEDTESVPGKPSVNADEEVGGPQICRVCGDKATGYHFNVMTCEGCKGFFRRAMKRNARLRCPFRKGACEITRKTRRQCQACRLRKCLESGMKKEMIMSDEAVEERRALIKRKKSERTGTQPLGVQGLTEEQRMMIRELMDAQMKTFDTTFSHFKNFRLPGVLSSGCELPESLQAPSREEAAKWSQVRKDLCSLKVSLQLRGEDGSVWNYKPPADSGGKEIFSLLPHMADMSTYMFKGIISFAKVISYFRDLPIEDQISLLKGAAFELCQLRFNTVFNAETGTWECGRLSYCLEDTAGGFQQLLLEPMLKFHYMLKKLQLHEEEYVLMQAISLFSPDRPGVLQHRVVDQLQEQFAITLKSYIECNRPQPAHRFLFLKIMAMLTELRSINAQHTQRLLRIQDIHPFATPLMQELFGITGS
Summary of the method: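 Binding was measured by time-resolved fluorescence resonance energy transfer after a 2 h exposure of extracted human PXR protein without cells. Compounds were first tested at 25 uM in duplicate, with concentration series for actives; DMSO defined baseline.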

Compound | outcome | AC50
CC(C1CC1)C(O)(Cn1cncn1)c1ccc(Cl)cc1 (configuration not stated) | inactive | –
CN(C)[C@@H]1C(=O)C(C(N)=O)=C(O)[C@@]2(O)C(=O)C3=C(O)c4c(O)cccc4[C@@](C)(O)[C@H]3[C@H](O)[C@@H]12 | inactive | 2.08 µM (active)
CC(C)N(C(=O)SCC(Cl)=C(Cl)Cl)C(C)C | inactive | –

molecular target: rat Androgen Receptor (AR), Ar (gene 24208) (UniProt P15207); experiment: NVS_NR_rAR: NovaScreen (NVS) Nuclear Receptor Binding Assay for rat Androgen Receptor (AR) (AID 2283366)
Sequence (P15207 whole entry, looked up): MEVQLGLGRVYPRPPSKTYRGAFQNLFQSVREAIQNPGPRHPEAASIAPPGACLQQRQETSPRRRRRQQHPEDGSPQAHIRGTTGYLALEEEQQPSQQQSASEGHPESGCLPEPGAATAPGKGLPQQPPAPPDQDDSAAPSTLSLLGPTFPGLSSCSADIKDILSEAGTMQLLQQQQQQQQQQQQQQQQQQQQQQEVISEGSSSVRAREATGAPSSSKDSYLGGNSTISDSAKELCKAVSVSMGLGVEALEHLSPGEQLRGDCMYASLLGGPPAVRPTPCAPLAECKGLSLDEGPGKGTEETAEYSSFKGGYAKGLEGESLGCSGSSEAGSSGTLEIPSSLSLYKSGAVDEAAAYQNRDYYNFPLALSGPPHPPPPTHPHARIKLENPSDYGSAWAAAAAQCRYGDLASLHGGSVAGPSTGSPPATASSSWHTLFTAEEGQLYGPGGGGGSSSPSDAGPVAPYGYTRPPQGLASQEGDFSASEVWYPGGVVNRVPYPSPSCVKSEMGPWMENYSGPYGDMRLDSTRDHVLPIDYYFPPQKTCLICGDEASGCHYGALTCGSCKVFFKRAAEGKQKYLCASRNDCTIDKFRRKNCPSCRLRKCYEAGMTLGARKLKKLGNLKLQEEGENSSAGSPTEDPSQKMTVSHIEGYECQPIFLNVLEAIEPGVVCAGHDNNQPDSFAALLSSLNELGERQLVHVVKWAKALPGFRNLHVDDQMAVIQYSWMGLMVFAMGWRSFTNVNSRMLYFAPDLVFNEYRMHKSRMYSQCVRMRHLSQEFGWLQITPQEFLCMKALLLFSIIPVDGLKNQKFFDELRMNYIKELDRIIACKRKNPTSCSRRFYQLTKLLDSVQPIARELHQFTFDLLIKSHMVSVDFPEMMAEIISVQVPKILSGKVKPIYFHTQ
Summary of the method: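 Actives from a duplicate single-concentration (25 uM) primary run went on to concentration series. Displacement of radioligand was counted by filtration and scintillation, 18 h post-dose, using prostate extracts from testosterone-pretreated rats, with DMSO as baseline.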

Compound | outcome
CNC(=O)ON=C(SC)C(=O)N(C)C | inactive
CCCSP(=O)(OCC)SCCC | inactive
C=C(C)[C@H]1Cc2c(ccc3c2O[C@@H]2COc4cc(OC)c(OC)cc4[C@@H]2C3=O)O1 | inactive

molecular target: guinea pig Sigma Receptor, Non-selective Binding, SIGMAR1 (gene 100135589) (UniProt Q60492); experiment: NVS_OR_gSIGMA_NonSelective: NovaScreen (NVS) Nuclear Receptor Binding Assay for guinea pig Sigma Receptor, Non-selective Binding (AID 2283367)
Sequence (Q60492 whole entry, looked up): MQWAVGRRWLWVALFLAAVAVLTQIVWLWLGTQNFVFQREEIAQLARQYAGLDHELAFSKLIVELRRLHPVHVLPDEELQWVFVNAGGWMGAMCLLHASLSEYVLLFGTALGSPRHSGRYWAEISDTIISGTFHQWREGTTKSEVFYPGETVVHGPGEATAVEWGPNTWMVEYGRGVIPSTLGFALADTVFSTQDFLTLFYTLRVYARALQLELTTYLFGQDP
Summary of the method: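 Test chemicals were screened in duplicate at 25 uM, then in concentration series if active, against radioligand binding to guinea pig brain membranes; filtration and scintillation counting at 1 h measured remaining bound ligand.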

Compound | AC50 | outcome
CCCOCC(=Nc1ccc(Cl)cc1C(F)(F)F)n1ccnc1 | 7.82 µM (active) | –
S=C1NCCN1 | – | inactive
CCOC(=O)CC(SP(=O)(OC)OC)C(=O)OCC (configuration not stated) | – | inactive
C#CC(C)(C)NC(=O)c1cc(Cl)cc(Cl)c1 | 1.94 µM (active) | –
FC(F)C(F)(F)OCC(Cn1cncn1)c1ccc(Cl)cc1Cl (configuration not stated) | 16.5 µM (active) | –

— PubChem BioAssay (EPA / NIEHS)
